PubChem BioAssay AID1445 (SRMLSC, 2008)
The campaign covered roughly 220,000 compounds. About 910 (0.41%) were called active. The sample holds actives, similar compounds and a random draw of the others, so the mix is not that of the screen. Results with a measured potency or affinity are listed apart. A number with no mark means an inactive call.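 Rule for the calls: active = primary inhibition above the hit cutoff, then over 50% inhibition at one or more dose response concentrations (cut at about 23% in these data, passing the limit was not always enough); inconclusive = conflicting primary data, or primary hits not chosen for dose response; inactive = low primary inhibition, or under 50% at every dose.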

Molecular target: Aminopeptidase N (Plasmodium falciparum (isolate 3D7)) (UniProt O96935)
Experiment: malaria alanyl aminopeptidase activity blockers – biochemical, fluorogenic H-Leu-NHMec substrate, 1536-well (AID 1445);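 note: plate controls were DMSO full reaction for no effect and no enzyme background for full effect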
Conditions: recombinant M1AAP, H-Leu-NHMec fluorogenic kinetic assay; at 30 µM, hits give high values unless noted

Sequence of Aminopeptidase N (Plasmodium falciparum (isolate 3D7)) (O96935 whole entry, looked up): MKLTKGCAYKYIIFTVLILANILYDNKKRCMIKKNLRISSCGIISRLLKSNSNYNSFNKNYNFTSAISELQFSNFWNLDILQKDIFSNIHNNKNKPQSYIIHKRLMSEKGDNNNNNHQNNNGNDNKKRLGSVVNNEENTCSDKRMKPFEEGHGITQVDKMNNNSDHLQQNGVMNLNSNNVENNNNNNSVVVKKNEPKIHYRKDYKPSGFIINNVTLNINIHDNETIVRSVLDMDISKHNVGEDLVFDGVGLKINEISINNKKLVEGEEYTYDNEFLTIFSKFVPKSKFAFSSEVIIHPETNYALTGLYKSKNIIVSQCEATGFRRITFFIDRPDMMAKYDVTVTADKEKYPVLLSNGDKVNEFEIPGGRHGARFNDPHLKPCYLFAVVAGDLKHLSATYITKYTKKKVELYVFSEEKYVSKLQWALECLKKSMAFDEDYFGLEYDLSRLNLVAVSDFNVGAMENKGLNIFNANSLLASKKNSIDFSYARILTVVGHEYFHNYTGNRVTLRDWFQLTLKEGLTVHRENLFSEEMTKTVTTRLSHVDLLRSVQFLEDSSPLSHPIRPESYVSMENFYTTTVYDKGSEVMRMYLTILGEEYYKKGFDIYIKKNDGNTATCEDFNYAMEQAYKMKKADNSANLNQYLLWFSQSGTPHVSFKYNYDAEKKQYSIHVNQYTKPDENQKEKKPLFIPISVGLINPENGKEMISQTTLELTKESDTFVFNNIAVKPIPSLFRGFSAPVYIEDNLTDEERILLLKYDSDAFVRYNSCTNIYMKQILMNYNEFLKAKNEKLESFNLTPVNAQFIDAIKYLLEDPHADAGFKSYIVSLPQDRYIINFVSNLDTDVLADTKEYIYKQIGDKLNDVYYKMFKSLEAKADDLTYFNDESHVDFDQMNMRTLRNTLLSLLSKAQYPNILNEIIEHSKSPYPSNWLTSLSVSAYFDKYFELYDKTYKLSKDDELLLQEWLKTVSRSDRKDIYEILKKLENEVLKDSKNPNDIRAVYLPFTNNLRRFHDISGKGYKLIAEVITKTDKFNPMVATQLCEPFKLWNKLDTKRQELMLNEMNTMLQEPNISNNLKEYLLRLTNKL

| Structure (SMILES) | inhibition |
| --- | --- |
| COc1cc(/C=C2\SC(c3ccc(C)cc3)=NC2=O)cc(OC)c1OC | -0.48% |
| COc1ccc([N+](=O)[O-])cc1N(CC(O)CN1CCCC1)S(=O)(=O)c1ccc(C)cc1 (centres undefined) | 2.31% |
| C=CCC(=O)N1CCCC(CCC(=O)NCc2ccccc2F)C1 (centres undefined) | 9.17% |
| Cc1cc(NS(=O)(=O)c2ccccc2)c([N+](=O)[O-])cc1C | 14% |
| Cc1nc2ccccc2c2oc(C(=O)N3CCN(C4CCCCC4)CC3)cc12 | 0.64% |
| CC(=O)Nc1ccc(NC(=O)Cn2nc([N+](=O)[O-])c(Br)c2C)cc1 | -1.26% |
| CCn1c(CCNC(=O)c2ccc(Cl)c(Cl)c2)nnc1SCCOc1ccc(OC)cc1 | 1.21% |
| Nc1cc(-c2cccc(F)c2)nn1S(=O)(=O)c1cccc2nsnc12 | 6.59% |
| CC(C)CN(C(=O)CSc1nnc2ccccn12)c1c(N)n(CC(C)C)c(=O)[nH]c1=O | 6.58% |
| O=C1CC(N(O)C2CC(=O)N(Cc3ccccc3)C2=O)C(=O)N1Cc1ccccc1 (centres undefined) | 6.83% |
| CC(=O)NC(=S)Nc1ccc([N+](=O)[O-])cc1C | 3.35% |
| C=CCSc1nnc(NC(=O)c2ccc(Cl)nc2)s1 | 2.22% |
| CC1=CC(c2ccc(Cl)cc2)n2nc(N3C(=O)CCC3=O)nc2N1 (centres undefined) | 14.2% |
| CC1CCN(S(=O)(=O)c2ccc(NC(=O)CCN3C(=O)c4ccccc4C3=O)cc2)CC1 | 4.02% |
| Cc1cc(C)c(S(=O)(=O)Nn2cnnc2)c(C)c1 | -1% |
| NS(=O)(=O)c1ccc(N2N=C(c3ccc(Br)cc3)CC2c2ccc(F)cc2)cc1 (centres undefined) | 5.03% |
| CC/C(C)=C1\SC(N2CCN(c3cccc(C(F)(F)F)c3)CC2)=NC1=O | -4.38% |
| CC(CN1CCCC1)C(=O)NN (centres undefined) | -2.99% |
| CCS(=O)(=O)N1CCC(C(=O)NCc2cccs2)CC1 | 10.2% |
| O=C(NNC(=S)Nc1ccc(F)cc1)C1[C@H]2CCCC[C@@H]12 (some centres undefined) | -16.1% |
| Cc1c(/C=N/NC(=O)c2cc(C(C)(C)C)[nH]n2)c2ccccc2n1C | 4.3% |
| COc1ccc([N+](=O)[O-])cc1NS(=O)(=O)c1cccc(C(=O)O)c1 | 7.17% |
| CCOC(=O)N1CCN(C(=O)CCl)CC1 | 2.94% |
| CCn1c(CSc2nc3ccccc3s2)nnc1SCC(=O)c1ccc(Cl)cc1 | 11.1% |
| COc1cc(/C=C2\SC(=S)N(N(C)c3ccccc3)C2=O)ccc1O | 3.49% |
| COc1ccccc1-c1ccc(SCC(=O)NCCc2ccccc2)nn1 | 10.8% |
| C=CCn1c(=O)c2c(nc3n2CC(C)CN3c2cccc(OC)c2)n(C)c1=O (centres undefined) | 26.4% (active) |
| CCN1C(=O)/C(=C2\SC(=S)N(CCCOC)C2=O)c2ccccc21 | 0.63% |
| CS(=O)(=O)C1=NSC2=NC(=O)/C(=C\c3cccn3-c3ccccc3Cl)C(=N)N21 | 12.3% |
